Test results: PubChem BioAssay (NCATS)
Results filed as inconclusive are left out. Active and inactive are the calls of the source. Unless noted, calls come from the whole dose curve.

Tests used:
[1] = qHTS for Inhibitors of the Functional Ribonucleoprotein Complex (vRNP) of Lassa (LASV) Arenavirus: LASV Primary Screen - GLuc reporter signal (AID 1347082; calls by dose curve; tested in HEK293 reporter line; note: nearly all actives have a fitted effect of over 60% in size)
[2] = qHTS for Inhibitors of the Functional Ribonucleoprotein Complex (vRNP) of Lassa (LASV) Arenavirus: Viability assay - alamar blue signal for LASV Primary Screen (AID 1347083; calls by dose curve; tested in HEK293 reporter line; note: nearly all actives have a fitted effect of over 80% in size)
[3] = qHTS for Inhibitors of the Functional Ribonucleoprotein Complex (vRNP) of Lymphocytic Choriomeningitis Arenaviruses (LCMV): Viability assay - alamar blue signal for LCMV Primary Screen (AID 1347085; calls by dose curve; tested in HEK293 reporter line; note: nearly all actives have a fitted effect of over 80% in size)
[4] = molecular target: Nucleoprotein (Lymphocytic choriomeningitis virus (strain Armstrong)) (UniProt P09992); assay: qHTS for Inhibitors of the Functional Ribonucleoprotein Complex (vRNP) of Lymphocytic Choriomeningitis Arenaviruses (LCMV): LCMV Primary Screen - GLuc reporter signal (AID 1347086); note: nearly all actives have a fitted effect of over 70% in size
Sequence of Nucleoprotein (Lymphocytic choriomeningitis virus (strain Armstrong)) (P09992 whole entry, looked up): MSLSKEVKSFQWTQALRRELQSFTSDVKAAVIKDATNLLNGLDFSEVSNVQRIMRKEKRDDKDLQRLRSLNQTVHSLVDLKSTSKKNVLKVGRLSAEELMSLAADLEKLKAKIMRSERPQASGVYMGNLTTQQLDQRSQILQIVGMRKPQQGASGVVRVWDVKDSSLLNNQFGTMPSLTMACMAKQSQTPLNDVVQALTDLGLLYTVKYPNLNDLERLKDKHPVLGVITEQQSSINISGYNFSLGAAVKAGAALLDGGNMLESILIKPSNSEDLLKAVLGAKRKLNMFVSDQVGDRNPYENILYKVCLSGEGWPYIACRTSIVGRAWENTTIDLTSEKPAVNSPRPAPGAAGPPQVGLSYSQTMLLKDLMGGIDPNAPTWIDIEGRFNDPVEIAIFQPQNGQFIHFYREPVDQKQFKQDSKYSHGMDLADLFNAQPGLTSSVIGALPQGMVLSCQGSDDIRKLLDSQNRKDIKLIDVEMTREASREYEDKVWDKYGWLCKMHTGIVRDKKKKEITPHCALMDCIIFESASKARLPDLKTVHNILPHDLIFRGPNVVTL

Measured: Potency
Potency is the fitted concentration of half-maximal effect.

CN1CCC[C@H]1CCO[C@](C)(c1ccccc1)c1ccc(Cl)cc1
inactive: [1] | [2] | [3] | [4]

NC1C(O)OC(CO)[C@@H](O)[C@@H]1O[C@H]1O[C@@H](C(=O)O)C(O)C(O)C1O (stereo not given in full)
inactive: [1] | [2] | [3] | [4]

COc1cc(OC)c2c(c1)C(=O)OC2
inactive: [1] | [2] | [3] | [4]

NC(=O)NCCCC(=O)O
inactive: [1] | [2] | [3] | [4]

C[C@@H]1[C@H]2[C@@H](O[C@@H]3O[C@H](CO)[C@@H](O)[C@H](O)[C@H]3O)OC=C(C(=O)O)[C@H]2C[C@@H]1O
inactive: [1] | [2] | [3] | [4]

c1ccc(-c2ccc3ccccc3n2)cc1
inactive: [1] | [2] | [3] | [4]

C[C@@H]1CC[C@@]23COC(=O)C2=CCC[C@@H]3[C@@]1(C)CC/C(=C/CO)CO
inactive: [1] | [2] | [3] | [4]

CC1(C)C(N(O)C(=O)Nc2ccc(Cl)cc2)N(c2ccc(Cl)cc2)C(=O)N1CC(=O)NN=CC=Cc1ccc([N+](=O)[O-])o1 (stereo not given)
inactive: [1] | [2] | [3] | [4]

COc1ccc([C@H]2Cc3cccc(O)c3C(=O)O2)cc1O
inactive: [1] | [2] | [3] | [4]

O=C/C=C/c1ccc(O)cc1
inactive: [1] | [2] | [3] | [4]

CC(O)C(C)O (stereo not given)
inactive: [1] | [2] | [3] | [4]

C[C@@H](O)[C@H]1O[C@]2(C)CCC[C@H]1O2
inactive: [1] | [2] | [3] | [4]

CC(=O)Oc1ccc2c(C)cc(=O)oc2c1
inactive: [1] | [2] | [3] | [4]

COc1cc(=O)n(C)c2c(O)cccc12
inactive: [1] | [2] | [3] | [4]

CS(=O)(=O)N1CCN(Cc2cc3nc(-c4cccc5[nH]ncc45)nc(N4CCOCC4)c3s2)CC1
active: [1] 1720 nM | [2] 968 nM | [3] 1220 nM | [4] 1370 nM

OC[C@H]1O[C@@H](OC[C@H]2O[C@@H](O)[C@H](O)[C@@H](O)[C@@H]2O)[C@H](O)[C@@H](O)[C@@H]1O
inactive: [1] | [2] | [3] | [4]

C=C1C[C@]23CC[C@H]4C(CO)(CO)C[C@@H](O)C[C@@]4(C)[C@@H]2CC[C@H]1C3
inactive: [1] | [2] | [3] | [4]

NC[C@@H]1O[C@@H](O[C@H]2[C@@H](O)[C@H](O[C@@H]3[C@@H](O)[C@@H](N)C[C@H](N)[C@H]3O[C@H]3O[C@H](CN)[C@@H](O)[C@@H](O)[C@H]3N)O[C@H]2CO)[C@H](N)[C@@H](O)[C@@H]1O
inactive: [1] | [2] | [3] | [4]

C[C@@H](Cc1cc2c(c(C(N)=O)c1)N(CCCO)CC2)NCCOc1ccccc1OCC(F)(F)F
inactive: [1] | [2] | [3] | [4]

CC(=O)c1ccccc1O
inactive: [1] | [2] | [3] | [4]

COC(=O)Nc1ccc(C)c(NC(=O)OC)c1
inactive: [1] | [2] | [3] | [4]

CC(=O)O[C@@H]1[C@H]2CC[C@@H]3[C@]1(C[C@@H](OC(C)=O)[C@@]1(O)C([C@@H]4O[C@@H]4C1(C)C)[C@]3(C)O)C[C@@]2(C)O (stereo not given in full)
inactive: [1] | [2] | [3] | [4]

O=c1[nH]c(=O)n([C@H]2C[C@@H](O)[C@@H](CO)O2)cc1I
inactive: [1] | [2] | [3] | [4]

Cc1ccc([N+](=O)[O-])cc1S(=O)(=O)N(C)N=Cc1cnc2ccc(Br)cn12
active: [1] 21.7 nM | [2] 24.3 nM | [3] 61.1 nM | [4] 217 nM

COC(=O)CC(C)CCC=C(C)C (stereo not given)
inactive: [1] | [2] | [3] | [4]

CC1=CC2=C(C=O)C(=O)C(C)(O)C(O)C2=CO1 (stereo not given)
inactive: [1] | [2] | [3] | [4]

CC(=O)OCC(=O)[C@@]1(O)CC[C@H]2[C@@H]3CCC4=CC(=O)C=C[C@]4(C)[C@@H]3[C@@H](O)C[C@@]21C
inactive: [1] | [2] | [3] | [4]

CCCc1ccc(OC)cc1
inactive: [1] | [2] | [3] | [4]

CC1(C)C[C@H]2C3=CCC4[C@@]5(C)CC[C@H](O)C(C)(C)C5CC[C@@]4(C)[C@]3(C)[C@@H](O)[C@@H](O)[C@@]2(CO)[C@@H](O)[C@@H]1O (stereo not given in full)
inactive: [1] | [2] | [3] | [4]

C[C@]12CC[C@H](O)CC1=CCC1C2CC[C@@]2(C)C1C[C@@H](O)[C@@H]2O (stereo not given in full)
inactive: [1] | [2] | [3] | [4]

O=c1cc(-c2ccccc2)c2c(O)cc(O)cc2o1
inactive: [1] | [2] | [3] | [4]

CC(C)CNC(=O)/C=C/C=C/c1ccc2c(c1)OCO2
inactive: [1] | [2] | [3] | [4]

CCCCCCOC(=O)CCCCC
inactive: [1] | [2] | [3] | [4]

COc1ccc(C=CC(=O)c2ccc(OC)c(OC)c2O)cc1OC
inactive: [1] | [2] | [3] | [4]

CC(=O)O[C@@H]1[C@H](OC(=O)CC(C)C)c2c(ccc3ccc(=O)oc23)OC1(C)C
inactive: [1] | [2] | [3] | [4]

O=C(NCCCCNCCCNC(=O)c1ccccc1)c1ccccc1
inactive: [1] | [2] | [3] | [4]

COC(=O)c1cc(OC)cc(O)c1C(=O)c1c(O)cc(C)cc1O
inactive: [1] | [2] | [3] | [4]

N[C@@H](CSS(=O)(=O)O)C(=O)O
inactive: [1] | [2] | [3] | [4]

CC(C)CCCC(C)CCO (stereo not given)
inactive: [1] | [2] | [3] | [4]

COc1ccc(-c2oc3ccccc3c(=O)c2O)cc1
inactive: [1] | [2] | [3] | [4]

CC(C)c1ccc(C=O)cc1
inactive: [1] | [2] | [3] | [4]

COC(=O)/C=C/c1ccccc1
inactive: [1] | [2] | [3] | [4]

CCOC(=O)[C@H](CCc1ccccc1)N[C@@H](C)C(=O)N1[C@@H](C(=O)O)C[C@H]2CCC[C@@H]21
inactive: [1] | [2] | [3] | [4]

O=c1cc(-c2ccccc2F)[nH]c2cc3c(cc12)OCO3
inactive: [1] | [2] | [3] | [4]

CC(C)=CCC/C(C)=C/Cc1c(O)ccc(C(=O)/C=C/c2ccc(O)cc2)c1O
inactive: [1] | [2] | [3] | [4]

OC/C=C/c1ccccc1
inactive: [1] | [2] | [3] | [4]

O=c1c(O)c(-c2ccccc2)oc2cc(O)cc(O)c12
inactive: [1] | [2] | [3] | [4]

C=C1[C@@H](OC(C)=O)CC[C@]2(C)[C@@H]1C[C@@H]1C[C@H](OC(C)=O)C(C)=C([C@@H](OC(C)=O)[C@@H]2OC(C)=O)C1(C)C
inactive: [1] | [2] | [3] | [4]

CC1(C)CCC[C@@](C)([C@H]2CC[C@]3(C)[C@@H]2[C@H](O)C[C@@H]2[C@@]4(C)CC[C@H](O)C(C)(C)[C@@H]4CC[C@]23C)O1
inactive: [1] | [2] | [3] | [4]

Cc1cnc(C)c(C)n1
inactive: [1] | [2] | [3] | [4]

Cn1ncc(S(=O)(=O)Cc2ccccc2)c(Br)c1=O
inactive: [1] | [2] | [3] | [4]

CC(C)(O)C1CC[C@@](C)([C@@H]2CC[C@]3(C)[C@H]2[C@H](O)CC2[C@@]4(C)CCC(O)C(C)(C)C4C(OC4OC(CO)C(O)C(O)C4O[C@@H]4OCC(O)C(O)C4O)C[C@]23C)O1 (stereo not given in full)
inactive: [1] | [2] | [3] | [4]

COc1ccc(-c2cc(=O)c3c(O)cc(OC4OC(COC5OC(C)C(O)C(O)C5O)C(O)C(O)C4O)cc3o2)cc1O (stereo not given)
inactive: [1] | [2] | [3] | [4]

COc1cc(O)c2c(=O)c3c(OC)c(O)ccc3oc2c1
inactive: [1] | [2] | [3] | [4]

N[C@H](CSSC[C@@H](N)C(=O)O)C(=O)O
inactive: [1] | [2] | [3] | [4]

CC[C@H]1O[C@]2(CC[C@@H]1C)C[C@@H]1C[C@@H](C/C=C(\C)C[C@@H](C)/C=C/C=C3\CO[C@@H]4[C@H](O)C(C)=C[C@@H](C(=O)O1)[C@]34O)O2
inactive: [1] | [2] | [3] | [4]

Cc1ccc(C(C)(C)O)cc1
inactive: [1] | [2] | [3] | [4]

O=C1CCCCCCCCCCCCCC1
inactive: [1] | [2] | [3] | [4]

CCCCCC/C=C/C=O
inactive: [1] | [2] | [3] | [4]

N#CC(c1ccc(O)cc1)N1CCCCC1 (stereo not given)
inactive: [1] | [2] | [3] | [4]
